DT40 TDP1 no CPT: qHTS for Inhibitors of human tyrosyl-DNA phosphodiesterase 1 (TDP1): qHTS in cells in absence of CPT. Potency, µM (top dose mostly 46.2 µM), inactives show at the top dose activity change, negative = growth inhibition, actives largely listed as inhibitors. DT40 Tdp1-/- hTDP1 cells, no CPT, ATP luminescence, 48 h. AID 686978, 2013. hit rate 15% among 420,000; also: potency is read from the fitted curve at half-maximal effect; % is scaled to controls: 0 for no effect and ±100 for the full control effect; nearly all actives have a fitted effect of over 55% in size
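Chicken DT40 Tdp1-/- cells complemented with human TDP1, screened without camptothecin (DMSO vehicle only), 400 cells/well. Compounds pin-transferred, cells incubated at 37 °C for at least 48 hr. Growth read as ATP-dependent luminescence (CellTiter-Glo, 30 min at RT).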
Chronic BCR inh: blocks chronic active B-cell receptor signaling; ABC-DLBCL IkBa-CBG/CBR reporter, luminescence ratio, 4 h; Potency, µM (series often up to 46.1 µM), for inactives: at the top dose activity change, negative = inhibition, hits mostly inhibitors; hit rate 0.05% among 340,000; active = well fitted inhibition curve with a large enough effect in the signal ratio, with a control signal flat, not every such curve was filed as active; inconclusive = small, poorly fitted or top-dose-only effect, or effect the other way, or a change in a side signal; the % refers to the signal ratio;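 also: potency is read from the fitted curve at half-maximal effect; plate controls were basal doxycycline-induced cells for no effect and cells given 10 µM MG132 for full effect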
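TMD8 ABC-DLBCL cells carrying doxycycline-inducible green luciferase fused to IkappaBalpha plus unfused red luciferase were exposed to compounds (up to 46 uM) for 4 hrs at 37C. Activity came from the overlap-corrected green/red luminescence ratio.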
IL-1B inflam inh: inflammasome signaling inhibition, IL-1 beta readout; THP-1 LPS/ATP IL-1B secretion, AlphaLISA, 16 h; stronger effect = lower value; activity change, % at 57.5 µM; hit rate 4.7% among 360,000; in the data active = activity change below about -50%; inconclusive = mostly about -30% to -49%; also: % is scaled to controls: 0 for no effect and ±100 for the full control effect
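THP-1 cells pretreated 1 hr with compounds (up to 57.5 uM final), then stimulated with LPS (250 ng/mL final) plus ATP (1.25 mM final); secreted IL-1B measured by AlphaLISA after 16 hr, decreased signal indicating inhibition.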
SW480 rerep: inducers of DNA re-replication in SW480 colon cancer cells; AID 624297; Potency, µM (series often up to 46.1 µM), for inactives: top-dose re-replication activation, most hits filed as activators; SW480 DNA re-replication, Hoechst DNA content imaging, 48 h; hit rate 1.8% among 340,000; also: potency is read from the fitted curve at half-maximal effect; % of control where 0% means no effect; nearly all actives have a fitted effect of over 55% in size
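Treated cells incubate 48 hr (37 C, 5% CO2), are stained 40 min with Hoechst, and nuclear fluorescence is enumerated; a rise in nuclei with high DNA signal marks re-replication.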
MCF10A rereplic: induces DNA re-replication in MCF 10a normal breast cells; Potency, µM (highest dose often 46.1 µM), inactives show at the highest dose activity, positive = re-replication, usual class: activators; AID 624296; hit rate 2.9% among 350,000; MCF 10A DNA re-replication, Hoechst nuclear intensity, 48 h; also: potency is read from the fitted curve at half-maximal effect; % of control where 0% means no effect; nearly all actives have a fitted effect of over 50% in size
DT40 TDP1 CPT: DT40-hTDP1 cell growth loss with CPT; chicken DT40 Tdp1-/-;hTDP1 cells + 20 nM CPT, ATP luminescence, 48 h; hit rate 12% among 420,000; Potency, µM (top dose mostly 46.2 µM), for the others: at the highest dose activity change, negative = growth inhibition, usual class: inhibitors; also: potency is read from the fitted curve at half-maximal effect; % is scaled to controls: 0 for no effect and ±100 for the full control effect; nearly all actives have a fitted effect of over 55% in size
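Cell growth measured by CellTiter-Glo luminescence after a minimum 48 h, 37 C compound exposure with 20 nM CPT in Tdp1-knockout DT40 cells stably expressing hTDP1, seeded 400/well; qHTS titration format.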
* = called active by the depositor; u = inconclusive; x = not tested or not shown; [ ] = another dose, or the depositor's remark. Rows were chosen to be rich in hits. Some 19% of all compounds tested hit in one or more screens of this group. Unless noted, calls follow the shape of the dose curve; as a rule, active = well fitted curve in the direction sought with a large enough effect; inconclusive = small, poorly fitted or top-dose-only effect, or another doubt; inactive = no such curve, though single readings can be large; an effect the other way counts as inactive or inconclusive.

SMILES	DT40 TDP1 no CPT	Chronic BCR inh	IL-1B inflam inh	SW480 rerep	MCF10A rereplic	DT40 TDP1 CPT
O=C(/C=C/c1cccnc1)c1ccc(O)cc1	14.6µM*	u	-97.9*	20.6µM*	u	u
COc1ccc(CN2C[C@H](Sc3nc4ccccc4[nH]3)C[C@H]2C(=O)N2CCCN(C)CC2)cc1C	-16.3%	x	x	x	x	2.7%[9.04 µM]
Cc1ccc(S(=O)(=O)c2nc(S(C)(=O)=O)sc2N2CCN(C)CC2)cc1	-4.4%	-5.1%	u	-10.3%	0.4%	-11.7%
O=C(Nc1cccc(S(=O)(=O)N2CCCCC2)c1)C1CC(=O)N(Cc2ccccc2)C1 (centres undefined)	-1.5%	-0.3%	u	-8.5%	10.7%	u
CC(C)(C)OC(=O)N1CCN(c2ccc([N+](=O)[O-])cc2)CC1	3.5%	0.2%	15.2	-63.5%	-38.3%[9.22 µM]	-0.4%
CCCCc1c(Cc2cccc(F)c2)ncn1CCc1ccccc1OC	13µM*	x	0.0	x	x	u
CCc1ccc(Nc2ccc(C(=O)O)cc2[N+](=O)[O-])cc1	-7.6%	u	21.9	-4.8%	6.4%	-2.8%
O=C(Nc1ccc(N2CCOCC2)c(Cl)c1)c1ccc(Br)o1	11.2µM*	u	-74.0*	1.0%	6.5%	u
CC1CC(C)CN(C(C(=O)NC2CCCCC2)c2cc3ccccc3o2)C1 (centres undefined)	25.9µM*	x	-28.1	x	x	u
CCCC(=O)Nc1ccc2c(c1)C(=O)N(C)C[C@@H](OC)[C@H](C)CN(Cc1ccc(-c3ccccn3)cc1)[C@@H](C)CO2	23.1µM*	x	u	x	x	u
CN(CC(=O)NCCc1ccc(F)cc1)Cc1ccc(Br)cc1	u	0.5%	-59.4*	-2.2%	-1.7%	-6.3%
O=C(CSCCO)Nc1cccc(C(F)(F)F)c1	-13.6%	-0.4%	2.0	1.5%	-2.8%	-8.5%
O=C(/C=C/c1ccc(F)cc1)N1CCCN(C(=O)/C=C/c2ccc(F)cc2)CC1	u	u	-24.8	-3.8%	19.6%	16.4µM*
O=C(CNc1cccc2ccccc12)N/N=C/C(Br)=C/c1ccccc1	10µM*	0.5%	-27.9	u	-5.2%	11.6µM*
COc1ccccc1N1CCN(C(=O)c2cc3c(=O)oc4ccc(C)cc4c3s2)CC1	6.0%	x	x	x	x	10.0%
Cc1cc(CN(C)Cc2cn(C)nc2-c2ccc(Oc3ccccc3)cc2)on1	16.4µM*	4.8%	-27.3	0.5%	3.8%	u
COC(=O)c1ccccc1NC(=O)COC(=O)Cc1ccc(S(=O)(=O)N2CCOCC2)s1	4.5%	x	17.5	-6.2%	-1.3%	-17.4%
O=C(Cn1cnc([N+](=O)[O-])n1)c1ccc(O)c(O)c1	-10.1%	6.0%	47.2	-4.3%	8.6%	-15.6%
CCC1CN(CCNC(=O)c2ccc3c(c2)OCO3)Cc2cc(OC)ccc2O1 (centres undefined)	u	x	x	x	x	-4.5%[9.04 µM]
CCN1C(=O)S/C(=C/c2ccsc2)C1=O	-20.0%	-8.0%	-25.7	5.8%	u	-10.2%
Nc1ccn([C@@H]2O[C@H](CNCc3ccc(Oc4cc(-n5cccn5)ncn4)cc3)[C@@H](O)[C@H]2O)c(=O)n1	3.1%	x	-13.5	x	x	-7.3%
CCOC(=O)c1c(C)[nH]c(C(=O)OCc2ccccc2)c1C	u	0.5%	-3.3	-8.5%	-0.5%	-22.4%
NS(=O)(=O)c1ccc(N2N=C(c3ccccc3)CC2c2ccccc2)cc1 (centres undefined)	u	5.9%	-52.1*	13µM*	8.2µM*	u
O=C(Cn1nnc2ccccc21)c1ccc(Cl)cc1	-22.7%	-12.0%	0.0	-3.5%	-0.2%	2.0%
Cc1nc(N2CCCC2)c2c(C(=O)N3CCN(c4cc(Cl)ccc4C)CC3)c(C)oc2n1	18.4µM*	x	x	x	x	u
SMILES	DT40 TDP1 no CPT	Chronic BCR inh	IL-1B inflam inh	SW480 rerep	MCF10A rereplic	DT40 TDP1 CPT
O=[N+]([O-])c1cccc2c(Br)[nH]nc12	u	x	x	x	x	31.6µM*
COCCNC(=O)[C@H]1N2C(=O)c3ccccc3C2SC1(C)C (some centres undefined)	u	-0.5%	6.9	-19.4%	-16.6%	-5.3%
Cc1ccc(C(=O)NCC(=O)OCc2nnc(-c3ccc([N+](=O)[O-])cc3)o2)s1	-29.3%	1.4%	0.0	-10.8%	-5.3%	u
CCOc1ccc(NS(=O)(=O)c2ccc(C(=O)NCc3ccncc3)cc2)cc1	13µM*	2.3%	8.0	-2.3%	4.2%	u
CCNS(=O)(=O)c1ccc(CCC(=O)NC2CCCC2)cc1	-25.3%	-0.3%	-12.9	5.3%	10.0%	-2.2%
Cc1nc2c(C(=O)O)cnn2c(C)c1Cc1ccccc1	-8.9%	-0.2%	x	x	x	-9.4%
Cn1c(=O)c(-c2ccc(Cl)cc2)nc2cnc(Oc3cccc(Cl)c3)nc21	-11.2%	x	x	x	x	-21.5%
C=CCNc1nc(Nc2ccc(OC)c(OC)c2)c2sc(-c3ccccc3)cc2n1	1.64µM*	x	-108.3*	x	x	1.84µM*
CN(CC(=O)Nc1cccc(S(=O)(=O)N2CCCCC2)c1)Cc1ccc(F)cc1	u	-0.5%	9.8	-4.6%	1.3%	u
O=C(/C=C/c1ccco1)c1cccnc1	u	-1.8%	-21.6	-5.2%	4.3%	-26.3%
CCOC(=O)c1c(C)[nH]c(C)c1S(=O)(=O)NCC(=O)Nc1ccc(C)cc1C	-13.5%	x	x	x	x	-24.6%
CC(=O)c1c(C)[nH]c(C(=O)OCc2ccccc2F)c1C	20.6µM*	u	-7.2	-3.7%	-1.4%	14.6µM*
CCOc1ccc2nc(NC(=O)CSc3nc4c(c(=O)n(C)c(=O)n4C)n3C(C)C)sc2c1	14.6µM*	-0.3%	7.6	4.9%	u	23.1µM*
CC(C)c1nc2cc(C(=O)N(C)Cc3ccc(F)cc3)ccc2o1	-21.7%	0.9%	-5.2	0.8%	2.9%	u
COc1cc(C(=O)NCC(=O)N2CCN(S(=O)(=O)c3ccccc3C(F)(F)F)CC2)cc(OC)c1OC	u	u	1.1	u	u	u
FC(F)(F)c1ccccc1Cc1c(-c2ccco2)nc2ccc(Br)cn12	u	x	-28.1	x	x	u

Source: PubChem BioAssay
